# Paper PMC7862700, “An all-to-all approach to the identification of sequence-specific readers for epigenetic DNA modifications on cytosine”
# Key:
# Assay in all cases: DAPPL (digital affinity profiling via proximity ligation, sequencing); 10 mM Tris-HCl pH 7.5, 50 mM NaCl, 1 mM DTT, 4% glycerol, room temperature, 30 min; GST-TFs on glutathione beads, 16-mer random dsDNA library, 0.1% formaldehyde crosslink after washing; high values mean tight binding
# Conditions in all cases: protein: recombinant; tags: N-terminal GST; dsDNA, one strand shown
# EHF = biological target: T1, EHF (Homo sapiens, UniProt Q9NZC4 1-300)
# T1 sequence: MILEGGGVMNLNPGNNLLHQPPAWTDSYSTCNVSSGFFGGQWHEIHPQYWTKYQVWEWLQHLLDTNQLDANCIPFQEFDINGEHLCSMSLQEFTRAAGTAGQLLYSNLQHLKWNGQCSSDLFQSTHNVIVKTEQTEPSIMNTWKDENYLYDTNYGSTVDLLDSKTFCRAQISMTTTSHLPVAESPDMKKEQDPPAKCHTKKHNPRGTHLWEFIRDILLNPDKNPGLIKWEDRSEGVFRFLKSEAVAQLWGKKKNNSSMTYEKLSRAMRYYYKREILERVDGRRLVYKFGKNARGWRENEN
# Method in brief: (§1)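 Sequencing on an Illumina NextSeq500 followed washing, crosslinking with 0.1% formaldehyde, proximity ligation (BsaI/T4 ligase, 1 h, 37 °C) and PCR amplification of pools that had been incubated for 30 min at room temperature with 200 nmole of a random double-stranded 16-mer DNA library in Tris/NaCl/DTT/glycerol buffer. Each pool held DNA-barcoded human transcription factors, expressed in yeast as GST fusions and captured on glutathione beads, plus a tag-only sample. Binding signal is a hexamer's read frequency for a factor divided by its frequency in the tag-only sample.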
# ETV5 = ETV5 (Homo sapiens, UniProt P41161 1-510)
# Sequence of ETV5 (P41161 whole entry): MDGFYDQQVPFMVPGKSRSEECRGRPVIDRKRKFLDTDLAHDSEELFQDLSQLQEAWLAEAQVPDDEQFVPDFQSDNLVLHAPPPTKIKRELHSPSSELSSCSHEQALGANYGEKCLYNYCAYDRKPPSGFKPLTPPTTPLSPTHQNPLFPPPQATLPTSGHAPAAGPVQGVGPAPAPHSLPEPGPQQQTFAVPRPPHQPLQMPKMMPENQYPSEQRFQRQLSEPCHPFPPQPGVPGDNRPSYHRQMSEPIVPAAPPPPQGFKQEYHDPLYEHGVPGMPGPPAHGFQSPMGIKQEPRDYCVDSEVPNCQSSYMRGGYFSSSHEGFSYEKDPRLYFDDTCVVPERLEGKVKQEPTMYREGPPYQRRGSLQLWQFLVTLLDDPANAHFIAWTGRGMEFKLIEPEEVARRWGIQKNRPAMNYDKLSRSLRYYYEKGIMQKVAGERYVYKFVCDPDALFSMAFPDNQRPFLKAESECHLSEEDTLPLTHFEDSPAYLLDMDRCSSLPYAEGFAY
# Method in brief: as §1
# ETV2 = biological target: T2, ETV2 (Homo sapiens, UniProt O00321 1-342)
# T2 sequence: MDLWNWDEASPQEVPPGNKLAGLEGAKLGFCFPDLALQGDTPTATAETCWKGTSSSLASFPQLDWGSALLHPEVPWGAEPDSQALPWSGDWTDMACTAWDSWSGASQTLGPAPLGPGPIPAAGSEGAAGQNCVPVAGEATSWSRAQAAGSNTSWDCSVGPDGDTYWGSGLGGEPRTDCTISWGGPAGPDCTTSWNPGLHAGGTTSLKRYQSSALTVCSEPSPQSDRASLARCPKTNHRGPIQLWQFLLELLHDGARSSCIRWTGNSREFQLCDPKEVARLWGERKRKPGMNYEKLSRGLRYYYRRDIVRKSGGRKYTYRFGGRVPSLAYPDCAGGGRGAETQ
# Method in brief: as §1
# ELF3 = biological target: T3, ELF3 (Homo sapiens, UniProt P78545 1-371)
# T3 sequence: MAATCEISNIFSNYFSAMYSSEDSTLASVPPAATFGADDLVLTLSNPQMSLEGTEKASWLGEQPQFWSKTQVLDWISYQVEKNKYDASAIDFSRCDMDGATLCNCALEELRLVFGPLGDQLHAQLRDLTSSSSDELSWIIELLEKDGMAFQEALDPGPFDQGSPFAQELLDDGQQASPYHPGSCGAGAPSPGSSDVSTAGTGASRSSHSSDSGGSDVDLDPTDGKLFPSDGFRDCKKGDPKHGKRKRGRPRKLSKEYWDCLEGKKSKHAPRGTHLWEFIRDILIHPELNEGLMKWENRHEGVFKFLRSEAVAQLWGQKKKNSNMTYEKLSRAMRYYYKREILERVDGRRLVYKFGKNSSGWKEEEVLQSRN
# Method in brief: as §1
# ERF = biological target: T4, ERF (Homo sapiens, UniProt P50548 1-548)
# T4 sequence: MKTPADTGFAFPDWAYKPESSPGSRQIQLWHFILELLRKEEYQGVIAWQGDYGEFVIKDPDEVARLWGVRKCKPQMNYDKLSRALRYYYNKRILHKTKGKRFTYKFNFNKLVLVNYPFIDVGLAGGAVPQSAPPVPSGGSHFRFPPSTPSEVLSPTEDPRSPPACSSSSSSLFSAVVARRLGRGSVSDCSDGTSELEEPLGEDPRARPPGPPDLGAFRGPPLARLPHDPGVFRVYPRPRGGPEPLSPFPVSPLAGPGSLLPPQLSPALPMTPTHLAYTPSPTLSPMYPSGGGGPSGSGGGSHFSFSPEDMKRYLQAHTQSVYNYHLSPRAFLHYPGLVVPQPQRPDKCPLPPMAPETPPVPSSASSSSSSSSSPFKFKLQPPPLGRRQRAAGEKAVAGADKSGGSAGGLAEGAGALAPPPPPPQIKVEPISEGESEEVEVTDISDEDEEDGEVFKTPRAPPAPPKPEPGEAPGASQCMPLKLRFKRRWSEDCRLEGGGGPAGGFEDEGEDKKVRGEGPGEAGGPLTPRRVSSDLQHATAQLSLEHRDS
# Method in brief: as §1
# ETS2 = biological target: T5, ETS2 (Homo sapiens, UniProt P15036 1-469)
# T5 sequence: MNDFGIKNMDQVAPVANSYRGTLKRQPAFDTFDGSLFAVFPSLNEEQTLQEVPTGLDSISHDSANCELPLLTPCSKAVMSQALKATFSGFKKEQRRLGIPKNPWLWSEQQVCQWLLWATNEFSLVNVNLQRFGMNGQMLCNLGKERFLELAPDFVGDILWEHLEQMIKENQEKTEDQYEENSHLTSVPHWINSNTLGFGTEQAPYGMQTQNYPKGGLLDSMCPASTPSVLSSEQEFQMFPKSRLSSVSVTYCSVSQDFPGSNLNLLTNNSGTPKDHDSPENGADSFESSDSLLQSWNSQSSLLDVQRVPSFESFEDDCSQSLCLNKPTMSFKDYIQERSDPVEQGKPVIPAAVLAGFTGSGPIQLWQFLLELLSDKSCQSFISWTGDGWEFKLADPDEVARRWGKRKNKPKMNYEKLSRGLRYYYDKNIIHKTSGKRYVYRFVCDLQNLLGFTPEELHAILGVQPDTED
# Method in brief: as §1
# ETV7 = biological target: T6, ETV7 (Homo sapiens, UniProt Q9Y603 1-341)
# T6 sequence: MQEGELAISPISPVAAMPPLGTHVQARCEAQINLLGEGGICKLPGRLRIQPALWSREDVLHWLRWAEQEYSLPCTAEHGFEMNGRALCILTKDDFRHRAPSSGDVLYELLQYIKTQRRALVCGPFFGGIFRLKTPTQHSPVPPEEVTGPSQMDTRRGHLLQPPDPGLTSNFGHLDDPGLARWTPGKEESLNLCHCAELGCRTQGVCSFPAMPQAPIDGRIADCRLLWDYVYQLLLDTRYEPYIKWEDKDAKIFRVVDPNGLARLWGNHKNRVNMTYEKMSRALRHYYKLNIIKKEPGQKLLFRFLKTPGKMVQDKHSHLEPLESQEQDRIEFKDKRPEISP
# Method in brief: as §1
sequence,measurement,setting,value
CGAACG,binding signal,EHF,"1 fold enrichment (6-mer frequency, TF over GST control)"
same,binding signal,ETV5,"1.03 fold enrichment (6-mer frequency, TF over GST control)"
same,binding signal,ETV2,"1.09 fold enrichment (6-mer frequency, TF over GST control)"
same,binding signal,ELF3,"1.05 fold enrichment (6-mer frequency, TF over GST control)"
same,binding signal,ERF,"1.11 fold enrichment (6-mer frequency, TF over GST control)"
same,binding signal,ETS2,"1.03 fold enrichment (6-mer frequency, TF over GST control)"
same,binding signal,ETV7,"1.02 fold enrichment (6-mer frequency, TF over GST control)"
